Each structure is given as a SMILES string. “And” between values parts separate entries of the source, which are not always exact repeats. Identical values can stand only once. In all, about 300,000 compounds went through this assay and about 5,400 (1.8%) were called active. Entries that show only a call come without a potency. Another 28% or so got no clear call; they are omitted. The call rests on the fitted dose curve; tested in HEK293 cells. For the sample, actives were picked, then their nearest neighbours and some compounds at random. Where a structure was tested more than once in an assay, its records may differ in their call.
Potency means the concentration at half of the fitted maximal effect.

The experiment can be described thus: qHTS for inhibitors of binding or entry into cells for Marburg Virus. The conditions noted are these: Marburg virus pseudotyped entry inhibition, cell reporter; series mostly up to 37.8 µM.
As to `Cc1ccc(S(=O)(=O)N2CCN=C2SCc2c(F)cccc2Cl)cc1`, the Potency entry is “inactive”.
Take `CCOc1ccc2[nH]c(=O)c(CN(Cc3nnnn3Cc3ccccc3)CC3CCCO3)cc2c1` (configuration not stated): the Potency entry was “inactive”.
Consider `Cc1ccc(C)c(N2CCN(C(=O)CCc3nc(-c4cccc(C(F)(F)F)c4)no3)CC2)c1`, for which the Potency entry was “inactive”.
On to `O=C(c1ccccc1)c1ccc(OCC(O)CN2CCCC2)cc1` (configuration not stated), for which the Potency entry is “inactive”.
Then `CC(C)(C)c1ccc(Cn2nnc3c(=O)[nH]c(C4CCCN(C(=O)c5ccco5)C4)nc32)cc1` (configuration not stated), with 10 µM (active); and `COc1cc(C=NNC(=O)c2cccnc2)ccc1OC(=O)c1ccccc1F`, with “inactive”; and `Cc1ccc(-c2csc(C(C#N)=C(O)CN3CCN(C(=O)c4ccco4)CC3)n2)cc1`, with “inactive”.
In the case of `COc1ccccc1-n1c(=S)[nH]c2c(sc(=S)n2-c2ccc(C)cc2C)c1=O`, the Potency result is “inactive”.
The result for `CCCn1nc(NS(=O)(=O)c2ccc(F)cc2)c2cc3ccccc3nc21` reads “inactive”; that for `Cc1ccc(C)c(C(C)NC(=O)C2CCCO2)c1` (configuration not stated), “inactive”; that for `CCCCCC(=O)Nc1ccc(C(=O)N/N=C/c2ccc([N+](=O)[O-])cc2)cc1`, “inactive”.
Then `Clc1ccc2c(c1)C1=C(C(c3ccncc3)O2)C(c2ccc(Br)cc2)n2ncnc2N1` (configuration not stated), with 11.6 µM (active); and `C=CC1=C(C)C2=NC1=CC1=NC(=CC3=NC(=CC4=NC(=C2)C(C)=C4CCC(=O)O)C(CCC(=O)O)=C3C)C(C=C)=C1C`, with “inactive”.
Then `Cc1cc(N2CCN(c3ccccc3)CC2)nc(N2CCOCC2)n1`, with “inactive”.
As to `COc1ccc(S(=O)(=O)NCCc2c[nH]c3ccccc23)cc1OC`, the Potency result was “inactive”.
The result for `Cc1ccc(-c2nnc(-c3ccc(NC(=O)c4cccs4)cc3)o2)cc1` reads 11.6 µM (active); that for `O=C1CC(C(=O)O)NC(=S)N1` (configuration not stated), “inactive”.
Then `CC(C)(c1ccccc1)c1ccc(OCCN)cc1`, with “inactive”.
The result for `COc1ccccc1NC(=O)C(C)OC(=O)c1ccc(-n2cnnn2)cc1` (configuration not stated) reads “inactive”; that for `Oc1ccc2ccccc2c1N=Nc1nccs1`, 3.55 µM (active).
Regarding `NCCCCCC(=O)N/N=C/c1ccc2nccnc2c1`, the Potency is 2.82 µM (active).
The result for `O=C(CCc1ccc(S(=O)(=O)N2CCOCC2)cc1)Nc1ccc2ccccc2c1` reads “inactive”; that for `CCOC(=O)C1CCN(c2nc3ccccc3nc2[C@@H](C#N)C(=O)OC(C)C)CC1`, “inactive”.
Then `COc1ccc(COC(=O)c2ccc(Cl)c(S(=O)(=O)N3CCOCC3)c2)cc1F`, with “inactive”; and `Cn1c(=O)c2c(nc(NCCc3ccccc3)n2Cc2ccccc2)n(C)c1=O`, with 7.3 µM (active); and `O=[N+]([O-])c1ccc2oc(-c3cccc(O)c3)nc2c1`, with “inactive”.
Take `COCCn1c(C)cc(C2=NNC(=Nc3ccc(F)cc3)SC2)c1C`: the Potency entry is “inactive”.
The result for `O=C(O)c1ccc2c(=O)n3c(nc2c1)/C(=C/c1ccc(OC(F)F)cc1OC(F)F)CC3` reads “inactive”; that for `NC(=O)c1cc2ccccc2o/c1=N/NC(=O)c1cccc(F)c1`, “inactive”.
On to `C/C(=N\NC(=O)Cc1ccc(Cl)cc1)c1ccccn1`, for which the Potency is 3.26 µM (active).
Then `CCOC(=O)C1=C(c2ccccc2)Nc2ncnn2C1c1ccc(Cl)cc1` (configuration not stated), with “inactive”; and `CC1(C)CC(=O)c2ccc(O)cc2O1`, with “inactive”; and `CCSc1nsc(NC(=O)Nc2cccc(C(C)=O)c2)n1`, with 10 µM (active).
Regarding `Cc1ccc(NC(=O)NC(C)c2c(-n3cccc3)sc(C)c2C)c(C)c1` (configuration not stated), the Potency was 11.2 µM (active).
Then `COc1ccc(N(CC(=O)NCc2ccc(F)cc2)C(=O)CCC(=O)Nc2nccs2)cc1`, with “inactive”; and `CCC(=O)N(Cc1ccccc1)c1ccccn1`, with “inactive”.
Then `CSc1ccc(/C=N\NC(=O)COc2ccc(Cl)cc2Br)cc1`, with “inactive”; and `CCN(CC)c1ccc(NC(=O)c2ccc(Cl)nc2)cc1`, with 7.08 µM (active).
As for `COc1ccc(C2(CNC(=O)Cc3ccc(OC)c(OC)c3)CCCC2)cc1`, the Potency entry was “inactive”.
The result for `CCN(CC)CCOc1ccc2c(c1)C(=NNC(=O)c1ccccn1)c1cc(OCCN(CC)CC)ccc1-2` reads 10.3 µM (active).
The result for `CCCCCN(C(=O)CCC(=O)OCC(=O)NC1CCC(C)CC1)c1c(N)n(CCCC)c(=O)[nH]c1=O` (configuration not stated) reads “inactive”; that for `CSc1ncc(C(=O)Nc2ccc(C)cc2C)c(C)n1`, “inactive”.
The result for `CC(C)CC1(C)NC(=O)N(CC(=O)Nc2ccc3c(c2)OCCO3)C1=O` (configuration not stated) reads “inactive”; that for `COc1ccc(N2CCN(S(=O)(=O)c3cc(Br)cnc3N)CC2)cc1`, “inactive”.
In the case of `Cc1cc(O)ccc1-c1cnc2ccccc2n1`, the Potency result is “inactive”.
The result for `COc1cc(-c2noc(C3CCCN(S(=O)(=O)c4cccc(Cl)c4)C3)n2)cc(OC)c1OC` (configuration not stated) reads “inactive and 9.2 µM (active)”.
As for `O=C(CN1CCN(C(=O)C2CCCO2)CC1)Nc1c(Cl)cccc1Cl` (configuration not stated), the Potency result is “inactive”.
The result for `Oc1cccc(C2c3[nH]c4ccccc4c3CCN2Cc2cnn(-c3ccccc3)c2)c1` (configuration not stated) reads “inactive”; that for `c1ccc(C2c3[nH]c4ccccc4c3CCN2Cc2cccn2-c2cccnc2)nc1` (configuration not stated), “inactive”; that for `CC(C)(C)c1cc(C(=O)NN)n(Cc2ccc(Cl)cc2Cl)n1`, 11.2 µM (active).
Then `OCc1ccc(-c2ccccc2)c(-c2ccccc2)c1`, with “inactive”; and `COc1ccc(CNC(=O)C(C)NCc2ccccc2Cl)cc1` (configuration not stated), with “inactive”.
Then `COc1ccccc1CC(=O)NCCc1c[nH]c2ccccc12`, with “inactive”.
Turning to `Cc1ccc(C)c(NC(=O)C2CCCN2C(=O)OC(C)(C)C)c1` (configuration not stated), the Potency entry is “inactive”.
The result for `Cc1cccc(NS(=O)(=O)c2ccc([N+](=O)[O-])cc2)n1` reads “inactive”.
The result for `COc1ccc(/C=N/S(=O)(=O)c2ccccc2)cc1OC` reads “inactive”; that for `CC(C)c1ccc(Cn2c(COc3ccccc3)nc3ccccc32)cc1`, “inactive”; that for `CC(C)c1ccc(S(=O)(=O)N2CCN(C(=O)CN3C(=O)NC(C)(c4ccccc4)C3=O)CC2)cc1` (configuration not stated), “inactive”.
The result for `C=CCN1CCN(C(=O)CCCc2ccccc2)CC1` reads 2.51 µM (active).
Consider `Nn1c(SCC(=O)Nc2ccc3c(c2)CCC3)nnc1C1CC1`, for which the Potency result was “inactive”.
Then `CCOc1ccc(-c2noc(CCC(=O)NC3CCCC3)n2)cc1OC`, with “inactive”; and `O=C(O)c1ccc(/C=N/Nc2nc(N3CCCCC3)nc(N3CCCCC3)n2)cc1`, with “inactive”.
Turning to `COCCn1c(C)cc(C(=O)CSc2nnc(C3CC3)n2C2CC2)c1C`, the Potency result was “inactive”.
Then `Cc1ccc(S(=O)(=O)N(CC(=O)NCc2ccco2)c2ccccc2C)cc1`, with “inactive”.
Then `O=C(OCCOc1ccccc1F)c1cc(S(=O)(=O)N2CCOCC2)ccc1F`, with “inactive”.
Then `O=C(OC12CC3CC(CC(C3)C1)C2)c1ccc(NCc2cc(O)ccc2O)cc1`, with 4.47 µM (active).
Regarding `CCCOc1ccccc1C1CC(=O)Nc2cc3c(cc21)OCO3` (configuration not stated), the Potency was 6.31 µM (active).

The record behind these values is PubChem BioAssay AID540276 (National Center for Advancing Translational Sciences (NCATS), 2011).
